Compounds without any hit were thinned out: in the full panel of roughly 83,000, 20% have a hit.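 Cells were grown in 96-well plates and exposed to the test compound at a single concentration for 48 hours; results are reported as percent growth, with values below 10 considered active.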 Values without a mark were called inactive. Activity calls are given as the source filed them.

One test deals with SN12C renal. The test is described as follows: NCI-60 one-dose screen, 48 h (100 = growth as untreated, 0 = no growth, -100 = all killed). To be noted: 10 µM unless noted.
On to `COc1cccc2cc(-c3cc4ccccc4[nH]3)/c(=N/C(=S)Nc3ccc(C)cc3)oc12`, for which the growth was 77.6%.
Same read-out and setting: next, `CN1C(=O)N(C)C2NC(N/N=C/c3ccccc3)=NC21` (stereo unspecified): 98.5%.
Still for that read-out and setting: under `COc1cc(-c2cc(=O)oc3cc(O)ccc23)cc(OC)c1OC` stands 79%.
On to `COc1ccccc1/C=N/NC1=NC2C(N1)N(C)C(=O)N2C` (stereo unspecified), for which the growth is 100%.
The same measure, in the same setting: next, `CCN(CC)CCSCCCNc1c(C)cnc2cc(Cl)ccc12`: 82.7%.
Same read-out and setting: under `COc1cc(Nc2cc(O)c3c(=O)cc(-c4ccccc4)oc3c2)cc(OC)c1` stands 44.3%; under `NC(=O)c1ncn(C2OC(CO)C(O)C2O)n1` (stereo unspecified), 82.4%.
On the same count and under the same terms, under `C(=N\Nc1ncc(-c2cc3cc4c(cc3o2)OCO4)s1)/c1c[nH]c2ccccc12` stands -12.3% (active); under `c1ccc(C2CC(c3cccc(Nc4ccncc4)c3)=NN2c2ccccc2)cc1` (stereo unspecified), 77.9%.
For the compound `CC1=NNC(=O)C1CCC(=O)N/N=C(\C)c1ccc2ccccc2c1` (stereo unspecified), the growth is 102%.
On the same count and under the same terms, next, `O=C(N/N=C/c1ccncc1)c1ccccc1Nc1cccc(C(F)(F)F)c1`: 90.8%.
On to `COc1ccc(Nn2c(SCC(=O)Nc3nc(-c4ccc(Cl)cc4)cs3)nc(C)c2C)cc1`, for which the growth was 67.2%.
As to `COc1c(Cl)cc(Cl)c2ccc(C=C3C(=O)N(C)C(=O)N(C)C3=O)nc12`, the growth was 99.3%.
Same read-out and setting: next, `Cc1cccc(C)c1-c1cc(Cc2ccc(Cl)cc2)c(=O)[nH]n1`: 89.5%.
For the compound `CCN1C(=O)N(CC)C2C1NN=c1s/c(=C3\C(=O)Nc4ccccc43)c(=O)n12` (stereo unspecified), the growth was 34%.
Same read-out and setting: under `CC(=O)Nc1ccc(C(=O)Nc2cc(-c3ccccc3)ccc2N)cc1` stands 84.2%; under `CN1CCN(c2cc(F)c(NC3=C(Cl)C(=O)c4ncccc4C3=O)c(F)c2)CC1`, -97.5% (active); under `Clc1nc(Cl)c2ncn(CC3(Cn4cnc5c(Cl)nc(Cl)nc54)COC3)c2n1`, -86.6% (active).
Regarding `CC(C)(C)CC(C)(C)Nc1c(-c2ccc(C(F)(F)F)cc2)nc2cnccn12`, the growth was 86.1%.
For the compound `CCC(C)N(CCNc1cc(OC)cc2cccnc12)CCC(C)C` (stereo unspecified), the growth was 93.5%.
Same read-out and setting: next, `Cn1c(COC(=O)NCCc2ccccn2)nc2c(N3CCOCC3)nc(Cl)nc21`: -41.5% (active); `BrC(Br)(Br)c1cnc2ccccc2n1`: 71.6%; `Clc1ccc(N2N=C(c3cccc(Nc4ccncc4)c3)CC2c2ccc3c(c2)OCO3)cc1` (stereo unspecified): 62.6%.
Still for that read-out and setting: under `COc1cc(CNC(=O)CCCCC[P+](c2ccccc2)(c2ccccc2)c2ccccc2)c(OC)c2c1OCO2` stands 75.4%; under `CC[C@@]12C=CCN3CC[C@]4(c5cc(NC(=O)COc6cc(OCC(=O)Nc7cc8c(cc7OC)N(C)[C@H]7[C@@](O)(C(=O)OC)[C@H](OC(C)=O)[C@]9(CC)C=CCN%10CC[C@]87[C@@H]%109)cc7oc(-c8ccccc8)cc(=O)c67)c(OC)cc5N(C)[C@@H]4[C@](O)(C(=O)OC)[C@H]1OC(C)=O)[C@H]32`, 49.4%; under `O=C1Nc2c(ccc(Cl)c2Cl)/C1=C/c1ccc(O)cc1`, 97.4%.
Still for that read-out and setting: under `COc1ccc(/C=C(/c2ccccc2)[N+](=O)[O-])cc1` stands -38.4% (active).
As to `COc1ccccc1/C=C1\Oc2cc(OCCCN3CCCC3)ccc2C1=O`, the growth is 86.9%.
`COc1ccc(/C=C\c2nc3ccccc3s2)cc1OP(=O)(O)O`: the growth is 55.4%.
For the compound `COc1ccc(-c2c[nH]c(C(=O)O)c2-c2cc(OC)c3c(c2OC)OCO3)cc1`, the growth is 99.9%.
Consider `COc1ccc(C(=O)c2cc3c(N)c(C(=O)Nc4cccc(Cl)c4C)sc3nc2C)cc1`, for which the growth is 20.3%.
On the same count and under the same terms, next, `O=C(/C=C\c1ccc(OCCCCCC[P+](c2ccccc2)(c2ccccc2)c2ccccc2)cc1)c1ccc2c(c1)OCCO2`: 2.08% (active); `Cc1cccc(Oc2ccc(Nc3ncnc4ccc(NC(=O)CNCCO)cc34)cc2Cl)c1`: 39.4%; `O=C(CSc1nc2sc3c(c2c(=O)n1Cc1ccccc1)CCCC3)N1CCN(c2ccccc2)CC1`: 110%.
Take `Cc1cccc(Oc2ccc(Nc3ncnc4ccc(NC(=O)CN(C)C)cc34)cc2Cl)c1`: the growth was 36.7%.
Still for that read-out and setting: next, `O=C1/C(=C/c2ccc(O)cc2)COc2ccc(-c3ccccc3)cc21`: 76.2%.
Take `COc1ccc(C(=O)c2cc3c(N)c(C(=O)Nc4cccc(OC)c4)sc3nc2C)cc1`: the growth was 28.1%.
Take `NS(=O)(=O)c1cccc(NC(=O)C(=O)C2C(=O)Nc3ccccc32)c1` (stereo unspecified): the growth is 99.5%.

The subject of a further test is UO-31 renal. The test is described as above. The conditions noted are these: 10 µM unless noted.
As for `COc1cccc2cc(-c3cc4ccccc4[nH]3)/c(=N/C(=S)Nc3ccc(C)cc3)oc12`, the growth is 85.3%.
Still for that read-out and setting: under `CN1C(=O)N(C)C2NC(N/N=C/c3ccccc3)=NC21` (stereo unspecified) stands 92.7%.
As to `COc1cc(-c2cc(=O)oc3cc(O)ccc23)cc(OC)c1OC`, the growth is 72.2%.
Same read-out and setting: next, `COc1ccccc1/C=N/NC1=NC2C(N1)N(C)C(=O)N2C` (stereo unspecified): 86.2%.
On to `CCN(CC)CCSCCCNc1c(C)cnc2cc(Cl)ccc12`, for which the growth is 54.9%.
Regarding `COc1cc(Nc2cc(O)c3c(=O)cc(-c4ccccc4)oc3c2)cc(OC)c1`, the growth is 40.3%.
On the same count and under the same terms, under `NC(=O)c1ncn(C2OC(CO)C(O)C2O)n1` (stereo unspecified) stands 83.7%.
`C(=N\Nc1ncc(-c2cc3cc4c(cc3o2)OCO4)s1)/c1c[nH]c2ccccc12`: the growth was -96.5% (active).
On the same count and under the same terms, under `c1ccc(C2CC(c3cccc(Nc4ccncc4)c3)=NN2c2ccccc2)cc1` (stereo unspecified) stands 70.3%.
Same read-out and setting: under `CC1=NNC(=O)C1CCC(=O)N/N=C(\C)c1ccc2ccccc2c1` (stereo unspecified) stands 84.8%; under `O=C(N/N=C/c1ccncc1)c1ccccc1Nc1cccc(C(F)(F)F)c1`, 60.9%.
Same read-out and setting: under `COc1ccc(Nn2c(SCC(=O)Nc3nc(-c4ccc(Cl)cc4)cs3)nc(C)c2C)cc1` stands 39.4%; under `COc1c(Cl)cc(Cl)c2ccc(C=C3C(=O)N(C)C(=O)N(C)C3=O)nc12`, 96%; under `Cc1cccc(C)c1-c1cc(Cc2ccc(Cl)cc2)c(=O)[nH]n1`, 52.5%.
For the compound `CCN1C(=O)N(CC)C2C1NN=c1s/c(=C3\C(=O)Nc4ccccc43)c(=O)n12` (stereo unspecified), the growth was 42.9%.
On the same count and under the same terms, next, `CC(=O)Nc1ccc(C(=O)Nc2cc(-c3ccccc3)ccc2N)cc1`: 48.7%.
Still for that read-out and setting: under `CN1CCN(c2cc(F)c(NC3=C(Cl)C(=O)c4ncccc4C3=O)c(F)c2)CC1` stands -100% (active).
Still for that read-out and setting: under `Clc1nc(Cl)c2ncn(CC3(Cn4cnc5c(Cl)nc(Cl)nc54)COC3)c2n1` stands -97.7% (active); under `CC(C)(C)CC(C)(C)Nc1c(-c2ccc(C(F)(F)F)cc2)nc2cnccn12`, 64.1%; under `CCC(C)N(CCNc1cc(OC)cc2cccnc12)CCC(C)C` (stereo unspecified), 77.8%.
As for `Cn1c(COC(=O)NCCc2ccccn2)nc2c(N3CCOCC3)nc(Cl)nc21`, the growth is -99.3% (active).
On the same count and under the same terms, next, `BrC(Br)(Br)c1cnc2ccccc2n1`: -51.1% (active).
Same read-out and setting: next, `Clc1ccc(N2N=C(c3cccc(Nc4ccncc4)c3)CC2c2ccc3c(c2)OCO3)cc1` (stereo unspecified): 41.9%.
Still for that read-out and setting: under `COc1cc(CNC(=O)CCCCC[P+](c2ccccc2)(c2ccccc2)c2ccccc2)c(OC)c2c1OCO2` stands 92.3%; under `CC[C@@]12C=CCN3CC[C@]4(c5cc(NC(=O)COc6cc(OCC(=O)Nc7cc8c(cc7OC)N(C)[C@H]7[C@@](O)(C(=O)OC)[C@H](OC(C)=O)[C@]9(CC)C=CCN%10CC[C@]87[C@@H]%109)cc7oc(-c8ccccc8)cc(=O)c67)c(OC)cc5N(C)[C@@H]4[C@](O)(C(=O)OC)[C@H]1OC(C)=O)[C@H]32`, 75.9%.
For `O=C1Nc2c(ccc(Cl)c2Cl)/C1=C/c1ccc(O)cc1`, the growth is 61.8%.
As for `COc1ccc(/C=C(/c2ccccc2)[N+](=O)[O-])cc1`, the growth was -100% (active).
For `COc1ccccc1/C=C1\Oc2cc(OCCCN3CCCC3)ccc2C1=O`, the growth is 77.9%.
Still for that read-out and setting: next, `COc1ccc(/C=C\c2nc3ccccc3s2)cc1OP(=O)(O)O`: 51.5%; `COc1ccc(-c2c[nH]c(C(=O)O)c2-c2cc(OC)c3c(c2OC)OCO3)cc1`: 90.3%; `COc1ccc(C(=O)c2cc3c(N)c(C(=O)Nc4cccc(Cl)c4C)sc3nc2C)cc1`: 21.7%.
Same read-out and setting: under `O=C(/C=C\c1ccc(OCCCCCC[P+](c2ccccc2)(c2ccccc2)c2ccccc2)cc1)c1ccc2c(c1)OCCO2` stands 4.82% (active).
For the compound `Cc1cccc(Oc2ccc(Nc3ncnc4ccc(NC(=O)CNCCO)cc34)cc2Cl)c1`, the growth was 41%.
Take `O=C(CSc1nc2sc3c(c2c(=O)n1Cc1ccccc1)CCCC3)N1CCN(c2ccccc2)CC1`: the growth was 76.8%.
With `Cc1cccc(Oc2ccc(Nc3ncnc4ccc(NC(=O)CN(C)C)cc34)cc2Cl)c1`, the growth was 23.3%.
Regarding `O=C1/C(=C/c2ccc(O)cc2)COc2ccc(-c3ccccc3)cc21`, the growth was 42.9%.
The same measure, in the same setting: under `COc1ccc(C(=O)c2cc3c(N)c(C(=O)Nc4cccc(OC)c4)sc3nc2C)cc1` stands 49.3%; under `NS(=O)(=O)c1cccc(NC(=O)C(=O)C2C(=O)Nc3ccccc32)c1` (stereo unspecified), 67.2%.

The values are drawn from PubChem BioAssay (NCI).
